Screening results: PubChem BioAssay, several laboratories
The list is not random: actives were taken first. Their share in the collection is about 4.5%.
dFosB activator: activators of delta FosB homodimer, primary screen, biochemical, fluorescence polarization, TAMRA-CDK5 oligo, single point | purified delta FosB; percent of positive-control signal above neutral wells | Protein FosB (Mus musculus), P13346 | activation, % at 25 µM | actives 0.99% (n = 340,000) | AID 493131, 2011;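 active = mean activation above about 17%, with every replicate also reaching it, limit read from the data, passing the limit was not always enough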
Target sequence (P13346 whole entry, looked up): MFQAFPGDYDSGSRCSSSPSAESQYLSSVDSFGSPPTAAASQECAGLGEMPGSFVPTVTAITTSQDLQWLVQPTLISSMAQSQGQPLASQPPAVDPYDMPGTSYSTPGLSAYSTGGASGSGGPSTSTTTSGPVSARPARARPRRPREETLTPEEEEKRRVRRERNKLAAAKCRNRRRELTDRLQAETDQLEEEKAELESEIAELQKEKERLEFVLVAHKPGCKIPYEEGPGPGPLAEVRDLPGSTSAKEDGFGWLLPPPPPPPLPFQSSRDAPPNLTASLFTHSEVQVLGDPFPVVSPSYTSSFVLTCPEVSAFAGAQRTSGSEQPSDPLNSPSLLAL
EBNA-1 inhibitor: EBNA-1 DNA-binding inhibitors, primary screen, biochemical, fluorescence polarization; actives 0.34% (n = 300,000); AID 1950, 2009; inhibition, % at 14.8 µM; in the data active = inhibition above about 28%
Rpn11 block: Rpn11 (PSMD14) deubiquitinase inhibitors, primary screen, biochemical, fluorescence polarization, uHTS | 26S proteasome non-ATPase regulatory subunit 14 (Homo sapiens), O00487 | inhibition, % at 20 µM | human 26S proteasome, Ub4-pepOG fluorescence polarization; 20S core pre-blocked with epoxomicin | AID 588493, 2011 | actives 0.59% (n = 360,000);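 active = inhibition at 20 µM, scaled to each plate's controls, above about 33%, limit read from the data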
GRIN3A LBD mod: binders of NR3A ligand-binding domain, primary screen, biophysical, differential scanning fluorimetry, uHTS | Glutamate receptor ionotropic, NMDA 3A (GRIN3A) ligand-binding domain | NR3A LBD differential scanning fluorimetry, Tm shift; 0% = protein alone, 100% = glycine-bound protein | Tm shift relative to glycine control, % at 25 µM | actives 2.5% (n = 340,000);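 active = melting temperature shift of at least 10% of the positive control shift, at one fixed dose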
ZTA counter: blocks Epstein-Barr virus ZTA, an EBNA-1 counter-screen. P03206. ZTA-DNA binding, fluorescence polarization. inhibition, % at 11 µM. actives 0.15% (n = 320,000); in the data active = inhibition above about 33%
TPT1 inhibitor: Candida albicans TPT1 enzyme inhibitors, primary screen, biochemical, fluorescence polarization. tRNA 2'-phosphotransferase TPT1 (Candida albicans SC5314). recombinant caTPT1, FP RNA substrate dephosphorylation. inhibition, % at 5 µM. actives 0.81% (n = 300,000);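 active = inhibition above the mean of all tested compounds plus 3 SD, set per screening campaign, cut at about 24% in these data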;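 also: plate controls were DMSO alone for no effect and ferristatin control at 100 nM for full effect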
* = called active by the depositor.

How did Cc1cc(NCC(=O)Nc2ccc(C)c(S(=O)(=O)N3CCOCC3)c2)ccc1Br do in these assays?
Rpn11 block: -5

What do the screens show for `COc1ccc(C(CNC(=O)CCNS(=O)(=O)c2ccccc2)N2CCOCC2)cc1` (stereo unspecified)?
Rpn11 block: 0

What do the screens show for `Cc1ccc(NC(=O)C(OC(=O)c2ccccc2Cl)c2ccccc2)cc1Cl` (stereo unspecified)?
dFosB activator: 3; EBNA-1 inhibitor: 10; Rpn11 block: 11; GRIN3A LBD mod: 19*; ZTA counter: 4; TPT1 inhibitor: -1

What do the screens show for `O=C(CCN1C(=O)/C(=C/c2ccccc2Cl)SC1=S)NC1C=CS(=O)(=O)C1` (stereo unspecified)?
dFosB activator: 28*; EBNA-1 inhibitor: -9; Rpn11 block: 0; GRIN3A LBD mod: 0; ZTA counter: 5; TPT1 inhibitor: -2

How did CCOC(=O)C1CCN(S(=O)(=O)CCNC(=O)c2cccc(OC)c2)CC1 do in these assays?
dFosB activator: -3; EBNA-1 inhibitor: -6; Rpn11 block: 0; GRIN3A LBD mod: 3; ZTA counter: -8; TPT1 inhibitor: -3

Results for Cc1ccc(S(=O)(=O)Nc2ccnc(-c3cccnc3)n2)cc1 ?
dFosB activator: -3; EBNA-1 inhibitor: -5; Rpn11 block: 3; GRIN3A LBD mod: 0; ZTA counter: 6; TPT1 inhibitor: -2

Results for COc1ccccc1NC(=O)c1ccc(NS(=O)(=O)c2cccc3cccnc23)cc1 ?
dFosB activator: inconclusive; EBNA-1 inhibitor: -9; Rpn11 block: -1; GRIN3A LBD mod: 18*; ZTA counter: -14; TPT1 inhibitor: 2

How did Cn1cccc1-c1cc(C(=O)N/N=C/c2cc(Br)ccc2O)[nH]n1 do in these assays?
dFosB activator: inconclusive; EBNA-1 inhibitor: 0; Rpn11 block: 8; GRIN3A LBD mod: 27*; ZTA counter: -4; TPT1 inhibitor: 0

Results for Clc1ccc(-n2ncc3c(NCc4ccc5c(c4)OCO5)ncnc32)cc1 ?
dFosB activator: 12; EBNA-1 inhibitor: 11; Rpn11 block: -2; GRIN3A LBD mod: 12*; ZTA counter: -11; TPT1 inhibitor: 0

How did Cc1cc(Oc2ccc(N)cn2)ccc1Cl do in these assays?
dFosB activator: -2; EBNA-1 inhibitor: 2; GRIN3A LBD mod: 14*; ZTA counter: 9; TPT1 inhibitor: -1

Results for Nc1c(C(=O)Nc2ccccc2F)sc2nc(-c3cccnc3)ccc12 ?
dFosB activator: -4; EBNA-1 inhibitor: 4; Rpn11 block: 28; GRIN3A LBD mod: 15*; ZTA counter: 16; TPT1 inhibitor: 22

Results for Cc1ccc(OCc2cc(C(=O)N3CC4C[C@@H]5CC3C[C@H](C4)C5)no2)cc1C ?
dFosB activator: -5; EBNA-1 inhibitor: 2; Rpn11 block: 17; GRIN3A LBD mod: 6; ZTA counter: 9; TPT1 inhibitor: 1

How did CC(=O)Nc1ccc(S(=O)(=O)N(CC(=O)Nc2cc(C)on2)Cc2ccc(F)cc2)cc1 do in these assays?
dFosB activator: -10; EBNA-1 inhibitor: -3; Rpn11 block: 0; GRIN3A LBD mod: 0; ZTA counter: 10; TPT1 inhibitor: -2

Results for Cc1onc(-c2ccccc2)c1C(=O)NCc1ccc(F)cc1 ?
dFosB activator: -3; EBNA-1 inhibitor: -5; Rpn11 block: -6; GRIN3A LBD mod: 11*; ZTA counter: -7; TPT1 inhibitor: -3

What do the screens show for `Cc1ccc(Nc2nc(-c3cccs3)cs2)nc1`?
dFosB activator: 3; EBNA-1 inhibitor: 3; Rpn11 block: 9; GRIN3A LBD mod: 24*; ZTA counter: 22; TPT1 inhibitor: 3
